Holding throughout (assay): bioluminescence (viable cell) signal fold change after vs before treatment, normalised to DMSO (ratio); higher = more tumour cell growth / less inhibition
Settings in all cases: 10 µM; treatment time 6 days

The subject of test [1] is LEGO organoid PT (PTEN-/-; TP53-/-). The method, then:
(§1)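 Luc2-labelled iPSC-derived glioblastoma-like organoids (LEGOs, genotypes PT = PTEN-/-;TP53-/-, PTCC = plus CDKN2A/B-/-, PTN = plus NF1-/-) were treated with 10 uM drug for 6 days (applied every other day) at 37 C. Bioluminescence imaging was done before treatment and 2 days after the last dose. BLI signals were normalised to the DMSO control on the same day and then to the pre-treatment signal (N=3).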

In test [2] the test system is LEGO organoid PTCC (PTEN-/-; TP53-/-; CDKN2A-/-; CDKN2B-/-). The method, then: as §1
The subject of test [3] is LEGO organoid PTN (PTEN-/-; TP53-/-; NF1-/-). The method, then: as §1

As for `CS(=O)(=O)c1ccc(C(=O)Nc2ccc(Cl)c(-c3ccccn3)c2)c(Cl)c1` [Vismodegib], the bioluminescence in test [1] worked out at 0.63; in test [2] it was 2.45; in test [3] it was 0.888.

In the case of `CCc1cccc2c3c([nH]c12)C(CC)(CC(=O)O)OCC3` (stereo not drawn) [Etodolac], the bioluminescence in test [1] worked out at 1; in test [2], 0.917; in test [3] it was 1.19.

`C[C@@H](c1ncncc1F)[C@](O)(Cn1cncn1)c1ccc(F)cc1F` [Voriconazole]: the bioluminescence in test [1] came out at 0.515; in test [2], 0.587; in test [3] it was 1.46.

With `CC1=NN(c2ccccc2)C(=O)C1` [Edaravone], the values for the bioluminescence in test [2] and in test [3] were 0.508 and 1.12, respectively.

As to `C[C@@H]1CCN(C(=O)CC#N)C[C@@H]1N(C)c1ncnc2[nH]ccc12` [Tofacitinib], the bioluminescence in test [1] came to 1.24; in test [2] it was 1.34; in test [3] it was 1.19.

Take `N[C@H]1CONC1=O` [L-Cycloserine]: the values for the bioluminescence in test [1], in test [2] and in test [3] were 0.758, 1.26 and 0.884, respectively.

As for `Nc1nc(Cl)nc2c1ncn2[C@H]1C[C@H](O)[C@@H](CO)O1` [Cladribine], the bioluminescence in test [2] came to 1.17; in test [3] it was 1.05.

`CNS(=O)(=O)CCc1ccc2[nH]cc(C3CCN(C)CC3)c2c1.Cl` [Naratriptan hydrochloride]: the bioluminescence stood at 0.774 in test [1], 0.859 in test [2] and 1.2 in test [3].

As to `CCCCCCCCCC(=O)OCCN1CCN(CCCN2c3ccccc3Sc3ccc(C(F)(F)F)cc32)CC1` [Fluphenazine decanoate], the values for the bioluminescence in test [2] and in test [3] were 2.63 and 0.964, respectively.

In the case of `CN1C(C(=O)Nc2ccccn2)=C(O)c2ccccc2S1(=O)=O` [Piroxicam], the figures for the bioluminescence in test [1], in test [2] and in test [3] were 1.07, 1.65 and 1.14, respectively.

As to `CN(C/C=C/c1ccccc1)Cc1cccc2ccccc12.Cl` [Naftifine hydrochloride], the bioluminescence in test [1] was 0.607; in test [2], 1.3; in test [3] it was 0.535.

`CCc1nn(CCCN2CCN(c3cccc(Cl)c3)CC2)c(=O)n1CCOc1ccccc1.Cl` [Nefazodone hydrochloride]: the bioluminescence in test [1] was 1.4; in test [2], 1.12; in test [3], 0.52.

For the origin of these results see the supplement of paper PMC10811239.
